Where two headings read alike, the source gives them in different places.
What was measured:
Set-up in all cases: species or system human, MV4-11 + K-562 + COLO205 + SK-N-BE2 + OVCAR-8
PIM2 = settings: read-out: apparent Kd, n = 1
ACVR1 = settings: read-out: apparent Kd, compound concentrations: 100 nM and 1000 nM (sheet 'Samples'), n = 1
NEK9 = settings: read-out: apparent Kd, n = 1
PIK3C2A = settings: read-out: apparent Kd, n = 1
AKT2 = settings: read-out: apparent Kd, n = 1
AKT3 = settings: read-out: apparent Kd, n = 1
MAP2K2 = settings: read-out: apparent Kd, n = 1
MAP4K3 = settings: read-out: apparent Kd, compound concentrations: 100 nM and 1000 nM (sheet 'Samples'), n = 1
MAP4K5 = settings: read-out: apparent Kd, n = 1
RPS6KA1 = settings: read-out: apparent Kd, compound concentrations: 100 nM and 1000 nM (sheet 'Samples'), n = 1
STK11 = settings: read-out: apparent Kd, n = 1
MAP4K2 = settings: read-out: apparent Kd, n = 1
SLK = settings: read-out: apparent Kd, n = 1
TGFBR1 = settings: read-out: apparent Kd; compound concentrations:100 nM and 1000 nM (sheet 'Samples'); n = 1
IKBKE = settings: read-out: apparent Kd, n = 1
PIK3C3 = settings: read-out: apparent Kd, n = 1
TEC = settings: read-out: apparent Kd; compound concentrations: 100 nM and 1000 nM (sheet 'Samples'), CATDS: 1.49433127144414E-2; n = 1
TP53RK = settings: read-out: apparent Kd, n = 1
CDK10 = settings: read-out: apparent Kd, n = 1
[1] = compound concentrations:100 nM and 1000 nM (sheet 'Samples')

Structure (SMILES): NC(=O)c1cc(-c2ccccc2)cc2c(C3CCNCC3)c[nH]c12 [GSK301362A]
- potency estimated from few doses (PIM2; [1]): 1500 nM

Structure (SMILES): COc1cc(Nc2nccc(-c3cnn4ncccc34)n2)cc(OC)c1 [GW801372X]
- potency estimated from few doses (ACVR1; CATDS: 2.2901948138858801E-2): 739 nM
- potency estimated from few doses (NEK9; compound concentrations: 100 nM and 1000 nM (sheet 'Samples'), CATDS: 4.3233777925034599E-2): 142 nM
- potency estimated from few doses (PIK3C2A; compound concentrations: 100 nM and 1000 nM (sheet 'Samples'), CATDS: 1.7083513618659799E-2): 2260 nM

Structure (SMILES): c1cnn2ncc(-c3ccnc(Nc4ccc5c(c4)OCCO5)n3)c2c1 [GW806290X]
- potency estimated from few doses (AKT2; compound concentrations: 100 nM and 1000 nM (sheet 'Samples'), CATDS: 2.25042579106303E-2): 1300 nM
- potency estimated from few doses (AKT3; compound concentrations: 100 nM and 1000 nM (sheet 'Samples'), CATDS: 2.0651194958325798E-2): 1770 nM
- potency estimated from few doses (MAP2K2; compound concentrations: 100 nM and 1000 nM (sheet 'Samples'), CATDS: 2.1479851181110499E-2): 1530 nM
- potency estimated from few doses (NEK9; compound concentrations: 100 nM and 1000 nM (sheet 'Samples'), CATDS: 2.42273764121115E-2): 1030 nM

Structure (SMILES): COc1cc[nH]c1/C=C1\C(=O)Nc2ccc(F)c(C#CC3(O)CCNCC3)c21.Cl [RO0282986-001]
- potency estimated from few doses (MAP2K2; compound concentrations: 100 nM and 1000 nM (sheet 'Samples'), CATDS: 1.07586832750675E-2): 1010 nM
- potency estimated from few doses (MAP4K3; CATDS: 9.73261825141249E-3): 1470 nM
- potency estimated from few doses (MAP4K5; compound concentrations: 100 nM and 1000 nM (sheet 'Samples'), CATDS: 8.9413368005166593E-3): 2190 nM
- potency estimated from few doses (RPS6KA1; CATDS: 9.1961356652332602E-3): 1900 nM
- potency estimated from few doses (STK11; compound concentrations: 100 nM and 1000 nM (sheet 'Samples'), CATDS: 1.0901325293505499E-2): 966 nM

Structure (SMILES): O=C(O)C(F)(F)F.O=c1[nH]ccc2nc(N[C@@H]3CCNC3)nc(Nc3cc(Cl)cc(Cl)c3)c12 [GSK2188764A]
- potency estimated from few doses (MAP4K2; [1]): 70.1 nM
- potency estimated from few doses (PIM2; [1]): 2030 nM
- potency estimated from few doses (SLK; [1]): 826 nM

Structure (SMILES): CNc1cc(-c2ccc3c(N)n[nH]c3c2)nc(N)n1 [GSK2224810A]
- potency estimated from few doses (AKT2; [1]): 1880 nM
- potency estimated from few doses (TGFBR1): 1160 nM

Structure (SMILES): CCn1c(-c2cccnc2O)nc2cnccc21 [SB-736715]
- potency estimated from few doses (AKT2; compound concentrations: 100 nM and 1000 nM (sheet 'Samples'), CATDS: 1.4638911444233901E-2): 1360 nM
- potency estimated from few doses (IKBKE; compound concentrations: 100 nM and 1000 nM (sheet 'Samples'), CATDS: 1.31503893194051E-2): 1730 nM
- potency estimated from few doses (MAP2K2; compound concentrations: 100 nM and 1000 nM (sheet 'Samples'), CATDS: 1.1967755653937401E-2): 2210 nM
- potency estimated from few doses (MAP4K3; CATDS: 1.18582584558427E-2): 2260 nM
- potency estimated from few doses (PIK3C2A; compound concentrations: 100 nM and 1000 nM (sheet 'Samples'), CATDS: 1.67467583314573E-2): 1040 nM
- potency estimated from few doses (PIK3C3; compound concentrations: 100 nM and 1000 nM (sheet 'Samples'), CATDS: 1.55952310039979E-2): 1190 nM
- potency estimated from few doses (PIM2; compound concentrations: 100 nM and 1000 nM (sheet 'Samples'), CATDS: 1.60081703977401E-2): 1130 nM
- potency estimated from few doses (STK11; compound concentrations: 100 nM and 1000 nM (sheet 'Samples'), CATDS: 1.3793469415990099E-2): 1550 nM
- potency estimated from few doses (TEC): 1300 nM
- potency estimated from few doses (TP53RK; compound concentrations: 100 nM and 1000 nM (sheet 'Samples'), CATDS: 1.2573959142924701E-2): 1940 nM

Structure (SMILES): COc1ccc(-c2cc3c(N)ncnc3o2)cc1 [GW642138X]
- potency estimated from few doses (MAP2K2; compound concentrations: 100 nM and 1000 nM (sheet 'Samples'), CATDS: 0.100903208593323): 1800 nM

Structure (SMILES): CC(C)Oc1ccc2c(-c3ccnc(Nc4ccc(N5CCN(C)CC5)cc4)n3)cnn2n1 [GW696155X]
- potency estimated from few doses (IKBKE; [1]): 343 nM
- potency estimated from few doses (NEK9; [1]): 26 nM

Structure (SMILES): CS(=O)(=O)CCn1c(=O)c(Oc2ccc(F)cc2F)cc2cnc(NC3CCOCC3)nc21 [RO5027956-000]
- potency estimated from few doses (AKT3; [1]): 2170 nM
- potency estimated from few doses (PIM2; [1]): 1660 nM

Structure (SMILES): NCC(NC(=O)c1cc(-c2cn[nH]c2)c(-c2ccnc3[nH]ccc23)s1)c1ccccc1.NCC(NC(=O)c1cc(-c2cn[nH]c2)c(-c2ccnc3[nH]ccc23)s1)c1ccccc1.O=C(O)C(F)(F)F.O=C(O)C(F)(F)F (stereo not drawn) [GSK1325775A]
- potency estimated from few doses (ACVR1; CATDS: 3.5400947915422802E-2): 1180 nM

Structure (SMILES): COC(=O)c1cccc(NC(=O)NC2CCN(c3ccnc(Nc4cc(OC)c(OC)c(OC)c4)n3)C2)c1 (stereo not drawn) [GSK1379767A]
- potency estimated from few doses (MAP2K2; compound concentrations: 100 nM and 1000 nM (sheet 'Samples'), CATDS: 9.7469990790668801E-2): 1880 nM
- potency estimated from few doses (PIK3C2A; compound concentrations: 100 nM and 1000 nM (sheet 'Samples'), CATDS: 9.3691802712770805E-2): 2080 nM

Structure (SMILES): O=C(O)C(F)(F)F.O=c1[nH]ccc2nc(N[C@@H]3CCNC3)nc(Nc3ccc4c(c3)S(=O)(=O)CC4)c12 [GSK2181306A]
- potency estimated from few doses (CDK10; compound concentrations: 100 nM and 1000 nM (sheet 'Samples'), CATDS: 1.0545767640912401E-2): 729 nM
- potency estimated from few doses (MAP2K2; compound concentrations: 100 nM and 1000 nM (sheet 'Samples'), CATDS: 8.3394959268462601E-3): 1620 nM
- potency estimated from few doses (MAP4K2; compound concentrations: 100 nM and 1000 nM (sheet 'Samples'), CATDS: 2.4699396499264999E-2): 121 nM
- potency estimated from few doses (MAP4K3; CATDS: 1.12434649854769E-2): 612 nM
- potency estimated from few doses (MAP4K5; compound concentrations: 100 nM and 1000 nM (sheet 'Samples'), CATDS: 1.5726732073661799E-2): 283 nM
- potency estimated from few doses (PIM2; compound concentrations: 100 nM and 1000 nM (sheet 'Samples'), CATDS: 8.9086191917804505E-3): 1250 nM
- potency estimated from few doses (RPS6KA1; CATDS: 8.5840482500919892E-3): 1440 nM
- potency estimated from few doses (SLK; compound concentrations: 100 nM and 1000 nM (sheet 'Samples'), CATDS: 1.8680668627662898E-2): 201 nM
- potency estimated from few doses (STK11; compound concentrations: 100 nM and 1000 nM (sheet 'Samples'), CATDS: 1.6673452289140401E-2): 251 nM

Structure (SMILES): CCN(CC)Cc1ccc(Nc2nccc(-c3cnn4ncccc34)n2)cc1 [GW780056X]
- potency estimated from few doses (NEK9; compound concentrations: 100 nM and 1000 nM (sheet 'Samples'), CATDS: 2.0464339173062999E-2): 1220 nM

Structure (SMILES): c1ccc(-c2n[nH]cc2Nc2ccnc3ccccc23)nc1 [GW694077X]
- potency estimated from few doses (AKT2; compound concentrations: 100 nM and 1000 nM (sheet 'Samples'), CATDS: 2.2309238886047199E-2): 2350 nM
- potency estimated from few doses (PIK3C2A; compound concentrations: 100 nM and 1000 nM (sheet 'Samples'), CATDS: 2.3388870990997498E-2): 1900 nM

Structure (SMILES): CN[C@H](C#Cc1c(F)ccc2c1/C(=C/c1[nH]ccc1OC)C(=O)N2)CO.Cl [RO0283049-001]
- potency estimated from few doses (STK11; compound concentrations: 100 nM and 1000 nM (sheet 'Samples'), CATDS: 2.2375085806392098E-2): 1190 nM

Structure (SMILES): Cc1occc1-c1nc(N)c(OC[C@@H](N)Cc2c[nH]c3ccccc23)cc1-c1cc2c(C)n[nH]c2cn1 [GSK1660450B]
- potency estimated from few doses (MAP4K5; [1]): 50.5 nM

Structure (SMILES): NS(=O)(=O)c1ccc(NC=C2C(=O)Nc3ccc4ncsc4c32)cc1 [GW589933X]
- potency estimated from few doses (MAP4K3; CATDS: 1.6349767602700901E-2): 2070 nM

Structure (SMILES): COc1cc[nH]c1/C=C1\C(=O)Nc2ccc(F)c(C#C[C@@H](O)[C@@H](N)[C@@H](C)O)c21 [RO0283120-000]
- potency estimated from few doses (MAP4K2; [1]): 1070 nM
- potency estimated from few doses (STK11; [1]): 1010 nM

Structure (SMILES): Cl.Cn1c(=O)c(Cc2ccccc2F)cc2cnc(NC3CCOCC3)nc21 [RO3305377-001]
- potency estimated from few doses (AKT3; compound concentrations: 100 nM and 1000 nM (sheet 'Samples'), CATDS: 1.8504555943704901E-2): 1380 nM

Structure (SMILES): CC(C)N1CC(=O)N(C)c2cnc(Nc3cccc(S(=O)(=O)CCN4CCOCC4)c3)nc21 [BI00009348]
- potency estimated from few doses (SLK; compound concentrations: 100 nM and 1000 nM (sheet 'Samples'), CATDS: 4.9346970439547798E-2): 1920 nM

Structure (SMILES): CCC(CC)(CC)n1cnc2c(N)ncnc21 [SKF-97620]
- potency estimated from few doses (PIK3C2A; compound concentrations: 100 nM and 1000 nM (sheet 'Samples'), CATDS: 2.66380598887557E-2): 1430 nM
- potency estimated from few doses (PIK3C3; compound concentrations: 100 nM and 1000 nM (sheet 'Samples'), CATDS: 3.20593447179814E-2): 852 nM

Structure (SMILES): Nc1nc(-c2ccc3c(N)n[nH]c3c2)cc(N2CCCC(NC(=O)c3ccccc3)C2)n1 (stereo not drawn) [GSK2286775B]
- potency estimated from few doses (AKT2; [1]): 1370 nM
- potency estimated from few doses (IKBKE; [1]): 298 nM
- potency estimated from few doses (MAP2K2; [1]): 1560 nM
- potency estimated from few doses (PIK3C2A; [1]): 1910 nM
- potency estimated from few doses (TP53RK; [1]): 2230 nM

Structure (SMILES): Cl.Nc1nc(-c2ccc3c(c2)C(=Cc2cc(Br)c(O)c(Br)c2)C(=O)N3)cs1 [GW407323A]
- potency estimated from few doses (TP53RK; compound concentrations: 100 nM and 1000 nM (sheet 'Samples'), CATDS: 2.8034660612356401E-2): 1950 nM

Structure (SMILES): O=C(Nc1n[nH]c2nc(-c3ccccc3O)ccc12)C1CC1 [SB-711880]
- potency estimated from few doses (MAP4K2; [1]): 1460 nM
- potency estimated from few doses (MAP4K5; [1]): 1760 nM

Structure (SMILES): Nc1nccc(-c2ccc3c(N)n[nH]c3c2)n1 [GSK1034945A]
- potency estimated from few doses (TP53RK; [1]): 1540 nM

Structure (SMILES): Cc1cc(NC(=O)c2cccc(NC(=O)/C=C/CN(C)C)c2)ccc1Nc1nccc(-c2cccnc2)n1 [JNK-IN-7]
- potency estimated from few doses (CDK10; [1]): 844 nM
- potency estimated from few doses (NEK9; [1]): 1380 nM
- potency estimated from few doses (PIK3C3; [1]): 1570 nM

Reference: article PMC11062922 (Nature Chemical Biology, 2023)
